Bioassay records deposited in PubChem BioAssay by National Center for Advancing Translational Sciences (NCATS).
This is a sample that favours compounds with a hit; in the whole collection about 5.9% have one here.
GLP-1R inv ag – inverse agonists of human GLP-1 receptor. Potency, µM (top dose mostly 38.3 µM), for the others: top-dose activity change, negative = inhibition, actives largely listed as inhibitors. P43220. AID 624417. HEK293 GLP-1R CRE-luciferase, luminescence, 24 h; GLP-1R form is constitutively active. 410,000 tested, 1.6% active; also: % is scaled to controls: 0 for no effect and ±100 for the full control effect; nearly all actives have a fitted effect of over 55% in size
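Inverse agonism was detected as reduced cAMP-driven luciferase luminescence after 24 h compound treatment. The cells were HEK293 clones expressing constitutively active human GLP-1R with the reporter. Reporter-only and GPR119 cell lines served as counterscreen controls.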
RORgamma inh – ROR gamma (mouse) transcription inhibition; P51450; Drosophila S2 Gal4-RORgamma UAS-luciferase reporter, 20 h; Potency, µM (top dose mostly 53.6 µM), for inactives: at the highest dose activity change, negative = inhibition, usual class: inhibitors; 310,000 tested, 5.4% active; AID 2551; also: % is scaled to controls: 0 for no effect and ±100 for the full control effect; nearly all actives have a fitted effect of over 60% in size
Target sequence (P51450 whole entry, looked up, the tested form may be a part): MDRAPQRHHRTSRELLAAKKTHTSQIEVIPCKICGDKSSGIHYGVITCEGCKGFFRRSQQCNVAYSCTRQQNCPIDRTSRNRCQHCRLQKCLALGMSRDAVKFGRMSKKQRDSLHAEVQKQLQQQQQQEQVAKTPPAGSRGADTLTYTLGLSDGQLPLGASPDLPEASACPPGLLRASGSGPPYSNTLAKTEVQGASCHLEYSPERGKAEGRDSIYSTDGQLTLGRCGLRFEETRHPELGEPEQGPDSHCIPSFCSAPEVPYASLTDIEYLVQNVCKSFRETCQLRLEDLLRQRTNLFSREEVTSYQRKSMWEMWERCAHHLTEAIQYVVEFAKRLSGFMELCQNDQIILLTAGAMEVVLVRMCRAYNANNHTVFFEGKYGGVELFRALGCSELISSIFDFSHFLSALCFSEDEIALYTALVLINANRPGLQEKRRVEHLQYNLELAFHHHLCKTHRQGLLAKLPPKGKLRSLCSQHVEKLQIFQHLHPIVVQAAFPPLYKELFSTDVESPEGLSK
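A Gal4/UAS one-hybrid system in insect cells: metallothionein-promoter Gal4–ROR gamma fusion plus Photinus luciferase reporter. Copper sulfate 700 uM final, 20 hr ambient incubation, luminescent detection after 10 min with reagent.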
HEK293 tox – cytotoxicity counter-screen for GLP-1 receptor inverse agonists | Potency, µM (top dose mostly 38.3 µM), for the others: top-dose activity change, negative = inhibition, usual class: inhibitors | 410,000 tested, 0.13% active | HEK293 cAMP-luciferase reporter cells, luminescence, 24 h;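 also: loss of luciferase light is scored as toxicity; % is scaled to controls: 0 for no effect and ±100 for the full control effect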
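To flag toxic compounds, the library was rerun on cells for 24 hr at 37 deg C and 5% CO2. Viability-linked luminescence was captured 12 min after adding luciferase detection reagent.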
Gal4-VP16 FLuc – inhibits Gal4-VP16 luciferase reporter, ROR gamma counter-screen | Drosophila S2 Gal4-VP16 UAS-luciferase, luminescence, 20 h | Potency, µM (doses to about 53.6 µM), without a hit: at the top dose activity, negative = inhibition, usual class: inhibitors | 310,000 tested, 3.5% active;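 also: Gal4-VP16 expression switched on by copper sulfate through the metallothionein promoter; % is scaled to controls: 0 for no effect and ±100 for the full control effect; nearly all actives have a fitted effect of over 50% in size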
GLP-1R agonist – activates the human GLP-1 receptor. AID 624172. 380,000 tested, 0.007% active. HEK293 GLP-1R CRE-luciferase, luminescence, 4-6 h; cells express a hypersensitive GLP-1R form. Potency, µM (top dose mostly 45.6 µM), for inactives: top-dose activation, actives largely listed as activators. P43220; also: % of control where 0% means no effect
* marks the source's active call; other numbers are inactive results; ? = inconclusive; nt = no result shown; [ ] = dose if it differs, or a comment. Calls follow the shape of the dose curve; as a rule, active = well fitted curve in the direction sought with a large enough effect; inconclusive = small, poorly fitted or top-dose-only effect, or another doubt; inactive = no such curve, though single readings can be large; an effect the other way counts as inactive or inconclusive. Potency is read from the fitted curve at half-maximal effect.

SMILES | GLP-1R inv ag | RORgamma inh | HEK293 tox | Gal4-VP16 FLuc | GLP-1R agonist
NC(N)=NS(=O)(=O)c1ccc(NC(=S)NC(=O)/C=C/c2ccc(F)cc2)cc1 | -8.0% | -23.8% | -2.5% | 10.0% | -1.0%
CCC1CCc2sc(C(=O)N(C)CC(=O)Nc3cccc(OC)c3)cc2C1 (stereo not given) | ? | nt | -26.6% | nt | -0.7%
O=C(OCc1cccc(C(F)(F)F)c1)c1cc([N+](=O)[O-])ccc1N1CCOCC1 | 10µM* | nt | -9.4% | nt | 23.3%
O=S(=O)(NCCc1csc(-c2ccc(F)cc2)n1)c1ccc(Cl)cc1 | 11.2µM* | nt | -4.5% | nt | nt
CC(C(=O)Nc1ccc(C#N)cc1)N(C)CC(=O)Nc1ccccc1Br (stereo not given) | 11.2µM* | 37.8% | -5.1% | 10.7% | 2.0%
O=C(O)/C=C/C(=O)Nc1nc(-c2ccc3ccccc3c2)cs1 | 60.9% | nt | -9.2% | nt | -6.6%
O=C(Nc1ccccc1Cl)C1C2CCC3C(CCC21)C3(Cl)Cl (stereo not given) | 9.8% | -7.6% | 2.2% | ? | 7.4%
Cc1cc(/C=N/NC(=O)c2ccc(O)cc2)c(C)n1C1CC1 | -17.4% | 12.6µM* | 5.0% | ? | 3.3%
CCOC(=O)N1CCN(c2nc(C(F)(F)F)nc3c(C)cc(C)cc23)CC1 | 0.7% | ? | 0.3% | 20µM* | -0.4%
Cc1onc(-c2ccccc2Cl)c1C(=O)NC(=S)Nc1ccccc1F | ? | 5.01µM* | ? | ? | 2.6%
CC(C)(C)n1nnnc1C(c1ccc(C(F)(F)F)cc1)N(Cc1ccc(F)cc1)Cc1ccco1 (stereo not given) | ? | ? | 4.0% | ? | -15.1%
COc1ccccc1NC(=S)NCc1ccc(Cl)cc1 | ? | 11.2µM* | ? | 8.91µM* | -0.4%
Clc1ccc(-n2ncc3c(NC4CCCC4)ncnc32)cc1 | ? | nt | -23.0% | nt | nt
CCCCn1c(SCC(=O)N2c3ccccc3Sc3ccccc32)nc2c1c(=O)n(C)c(=O)n2C | 11.2µM* | ? | -29.8% | 4.1% | 3.0%
CN(CC(=O)NCC(c1ccco1)N1CCCCC1)S(=O)(=O)c1ccc(Cl)cc1 (stereo not given) | 12.6µM* | nt | 0.4% | nt | 14.6%
O=C(N/N=C/c1ccncc1)c1cccc([N+](=O)[O-])c1 | nt | 7.4% | nt | -1.9% | nt
CC(C)Cn1c(Cc2ccccc2)n[nH]c1=S | 0.0% | 4.47µM* | 4.9% | 0.0% | -1.9%
CCn1nc(C)cc1-c1nnc(SCC(=O)Nc2ccccc2)n1CCCOC | 9.1% | -17.4% | 32.7% | 5.0% | 2.8%
O=C(CN1CCCC1)Nc1sc2c(c1C(=O)Nc1ccc(Br)cc1)CCC2 | -22.0% | 2µM* | -2.9% | 3.55µM* | 0.6%
O=C1C2C(c3ccccc3)CC=CC2C(c2cccc([N+](=O)[O-])c2)N1Cc1ccccc1 (stereo not given) | nt | 20.2% | nt | -1.1% | nt
COc1ccc(Cl)cc1S(=O)(=O)N1CCN(C(=O)c2cc(-c3ccc(Br)cc3)n[nH]2)CC1 | 10µM* | nt | -18.8% | nt | nt
CC1(C)CC(=O)C2=C(C1)NC(Nc1nc3ccccc3o1)=NC2c1ccccn1 (stereo not given) | -35.2% | 3.55µM* | ? | 1.12µM* | 9.5%
COc1ccc2cc(C(=O)C3CCCN(Cc4cnc(N5CCOCC5)s4)C3)ccc2c1 (stereo not given) | ? | 6.9% | -33.7% | -2.5% | 9.8%
O=S(=O)(NCCc1csc2nc(-c3ccc(Cl)cc3)nn12)c1ccc2c(c1)OCCO2 | 2.0% | nt | 0.6% | nt | nt
CN1C(=O)CC(C)(c2ccccc2)C1=O (stereo not given) | nt | nt | nt | nt | 0.5%
SMILES | GLP-1R inv ag | RORgamma inh | HEK293 tox | Gal4-VP16 FLuc | GLP-1R agonist
O=C(Nc1ccc(F)cc1)[C@H](CSCc1ccccc1)N1Cc2ccccc2C1=O | -8.2% | nt | -15.3% | nt | -2.2%
Cc1ccccc1CNC(=O)Cn1c(=O)c2cccn2c2cccnc21 | -16.2% | nt | -1.4% | nt | nt
CC(=O)N1CCCC1c1nc2ccccc2n1Cc1cccc(Cl)c1 (stereo not given) | 7.3% | nt | 4.3% | nt | nt
NS(=O)(=O)c1ccc(NC(=S)NC2CCCCC2)cc1 | ? | 6.2% | 0.4% | 4.2% | 0.6%
Cc1ccc(S(=O)(=O)Nc2ccccc2CNc2ncc(Br)cc2Br)cc1 | 10µM* | 43.5% | 6.3% | ? | -2.3%
CCN1CCN(C(c2ccccc2Cl)c2c(O)cc(C)n(CCOC)c2=O)CC1 (stereo not given) | 6.5% | nt | -6.3% | nt | nt
CCCCc1ccc(NC(=O)COc2ccc(C(=O)Nc3ccccc3OCC)cc2)cc1 | 21.1% | ? | 20.6% | 10µM* | -4.9%
O=C(CCC1CCCC1)N1CCc2c([nH]c3ccccc23)C1c1ccc(F)cc1 (stereo not given) | ? | nt | -0.8% | nt | nt
CCCc1cc(=O)n2[nH]cc(-c3ccc(Cl)cc3)c2n1 | ? | 4.47µM* | ? | 3.16µM* | -5.2%
O=C(Nc1ccc2c(c1)OCCO2)c1cc2sccc2n1Cc1ccc(F)cc1 | 5.62µM* | ? | -8.0% | -3.7% | -10.6%
CCOCC(=O)Nc1ccc(-c2cn3c(C)csc3n2)cc1 | 14.3% | nt | 1.9% | nt | -3.5%
COc1ccc(C(=O)c2oc3ccccc3c2N)cc1 | 4.5% | 1.5% | 3.9% | 10µM* | 8.1%
COc1ccc(Cn2c(=S)[nH]c3ccccc3c2=O)cc1 | 4.8% | 8.91µM* | 11.6% | 10µM* | 0.0%
Cn1c(/C=N/O)nc2ccccc21 | -2.5% | -5.0% | -4.0% | -9.2% | 12.0%
COc1cccc(N2CCN(C(=O)c3cc4c(=O)n(Cc5ccco5)ccc4nc3C)CC2)c1 | 6.2% | nt | 3.5% | nt | nt
CCCC(NC(C)C(=O)N1C(C(=O)O)CC2CCCCC21)C(=O)OCC (stereo not given) | nt | 5.2% | nt | -4.7% | nt
O=C(NCCc1ccccc1)c1cc(S(=O)(=O)N2CCOCC2)ccc1F | -4.0% | 41.4% | 5.3% | 17.1% | 22.8%
Cc1c(C(C)C)c(=O)n(-c2ccc(S(=O)(=O)NCc3ccccc3)cc2)n1C | -33.4% | ? | 2.1% | 7.94µM* | 8.9%
CC(C)Oc1cccc(C(=O)NC(=S)Nc2ccccc2N2CCOCC2)c1 | 13.7% | 5.62µM* | 9.2% | 5.62µM* | -7.2%
COc1ccc(CCNC(=O)CCc2c(C)nc3cc(-c4ccccc4)nn3c2C)cc1OC | 6.1% | nt | 22.4% | nt | 4.5%
COc1cc(NC(=S)Nc2ccc(OC(F)F)cc2)cc(OC)c1 | ? | 10µM* | -14.5% | ? | 4.4%
CC(C)(C)n1cn[nH]c1=S | 10.8% | 11.2µM* | -11.2% | -12.7% | 11.2%
CC1(C)C(=O)C(c2ccccc2)=C2CN3C(=O)N(CCc4ccccc4)C(=O)C3(Cc3ccccc3)C=C21 (stereo not given) | nt | -2.8% | nt | 8.8% | nt
COc1cc(OC)c(OC)cc1C=Cc1ccc2ccccc2n1 | -22.5% | nt | 187.1% | nt | 12.3%
Cc1ccc(-n2c3c(c(=O)[nH]c2=O)C(NC(=O)C(C)(C)C)(C(F)(F)F)C(=O)N3)cc1 (stereo not given) | 12.3% | nt | 19.9% | nt | nt
Cc1ccc(CNC(=O)c2ccc(N3CCCC3=O)cc2)cc1 | 0.0% | 10.1% | 0.8% | 1.9% | 2.5%
